In PubChem BioAssay (NCATS):
Inconclusive results are not listed. A call without a number means that no potency is given here. The source made the active and inactive calls. The call rests on the fitted dose curve; in most records, active means well fitted inhibition curve with a large enough effect; inconclusive means small, poorly fitted or top-dose-only effect; inactive means flat fitted curve, though single readings scatter.

These compounds were tested against Calcium and integrin-binding protein 1 (Homo sapiens) (UniProt Q99828) (assay: Primary qHTS for Identification of Calcium Integrin Binding Protein 1 (CIB1) Competitor (AID 1508620; further: top concentration of the series differs between compounds)). Conditions: CIB1-GST / FITC-alphaIIb peptide fluorescence polarization; series mostly up to 114 µM.
Calcium and integrin-binding protein 1 (Homo sapiens), sequence (Q99828 whole entry, looked up): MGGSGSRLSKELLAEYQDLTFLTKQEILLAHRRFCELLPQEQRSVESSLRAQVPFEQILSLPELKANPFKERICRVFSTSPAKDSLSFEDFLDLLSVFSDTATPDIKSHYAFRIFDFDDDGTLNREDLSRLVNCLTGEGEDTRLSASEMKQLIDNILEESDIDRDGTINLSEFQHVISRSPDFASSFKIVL
Outline: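 Fluorescence polarization competition: GST-tagged CIB1 (1 uM final) preincubated with compound 15 min at room temperature, then FITC-labelled alphaIIb peptide (100 nM final) added. After 15 min at room temperature, polarization read at Ex 480/Em 540.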

| Compound | Potency |
| --- | --- |
| O=C(CNC(=O)c1ccc2n[nH]nc2c1)OC(C(=O)Nc1cc(C(F)(F)F)ccc1Cl)c1ccccc1 (stereo not given) | inactive |
| N#Cc1nonc1-c1ccccc1 | inactive |
| Cc1sc(NC(=O)Cc2ccc3c(c2)OCO3)nc1-c1ccc2c(c1)CCN2C(=O)c1ccccc1C(F)(F)F | inactive |
| COc1ccc(CSc2nc3ncc(Br)cc3[nH]2)cc1F | inactive |
| COc1ccc(C2Nc3ccccc3C(=O)N2Cc2ccccc2C)cc1COc1ccc(NC(C)=O)cc1 (stereo not given) | inactive |
| O=C(Nc1cccc(Cc2ccccc2)n1)c1ccc(-c2cccc([N+](=O)[O-])c2)o1 | inactive |
| Cn1ccc2cc(-c3ccc4ncnc(NCc5cccnc5)c4c3)ccc21 | inactive |
| O=C(Nc1ncc(Cc2ccc(C(F)(F)F)cc2)s1)c1ncc(-c2ccccc2)[nH]1 | inactive |
| COc1ccnc(NC(=S)N2CCN(c3cccc(Cl)c3Cl)CC2)c1 | inactive |
| CC(C)(C)OC(=O)N1CCN(c2ccc(NCc3ccnc(-c4ccc(C#N)cc4)n3)cc2)CC1 | inactive |
| Cc1nnc(-c2cnn(C)c2N)n1CCCc1ccccc1 | inactive |
| COc1ccc(-c2nnc3n2N=C(c2ccc(OC)c(OC)c2)CS3)cc1 | inactive |
| Fc1ccc(Nc2nc(-c3ccnc(N4CCCCC4)c3)nc3ccccc23)cc1F | inactive |
| CCOC(=O)c1ccc(-c2ccc3ncnc(NCc4csc(C)n4)c3c2)o1 | inactive |
| O=C(CNC(=O)c1ccccc1)OC(CCc1ccccc1)C(=O)Nc1cc(C(F)(F)F)ccc1Cl (stereo not given) | inactive |
| Cn1c2cc(Br)sc2c2cnn(Cc3c(F)cccc3Cl)c(=O)c21 | inactive |
| O=S(=O)(Nc1nccs1)c1ccc(NCc2cc(F)ccc2O)cc1 | inactive |
| O=C(O)c1ccc(-n2cccc2/C=C2\SC(=O)N(Cc3ccccc3Cl)C2=O)cc1 | inactive |
| COc1cccc(NS(=O)(=O)c2ccc3c(c2)CCC(=O)N3)c1 | inactive |
| COc1cccc(-c2ccc3ncnc(NCc4cc(C)cs4)c3c2)c1 | inactive |

| Compound | Potency |
| --- | --- |
| FC(F)(F)c1ccccc1-c1nc(NCc2ccc(-c3ccc4c(c3)OCO4)cc2)c2ccccc2n1 | inactive |
| COc1ccccc1C(=O)NCCc1nc2ccccc2n1CCOc1ccc(C)cc1 | inactive |
| COc1ccc(-c2ccc3ncnc(NCc4nc(C)cs4)c3c2)cc1OC | inactive |
| c1csc(CNc2ccc(N3CCCCC3)cc2)c1 | inactive |
| COc1ccc(CNc2ccc(N3CCN(C(C)=O)CC3)cc2)cc1OC | inactive |
| COc1cccc(CN2C(=O)c3ccccc3NC2c2ccc(OC)c(COc3c(C)cc(NC(C)=O)cc3C)c2)c1 (stereo not given) | inactive |
| COc1cccc(C2c3c(ncn(-c4cccc(C#N)c4)c3=N)Oc3ccc4ccccc4c32)c1 (stereo not given) | inactive |
| COc1cccc(C2c3c(ncn(-c4cccnc4)c3=N)Oc3ccc4ccccc4c32)c1 (stereo not given) | inactive |
| O=C1Nc2cccc(Cl)c2/C1=C\c1cc(Cl)c(O)c(Cl)c1 | inactive |
| Cc1cccc(-n2cnc3cc(C(=O)N4CCN(C)CC4)ccc32)c1 | inactive |
| c1nc(NCC2CCCC2)c2cc(-c3ccc4c(c3)OCO4)ccc2n1 | inactive |
| Cc1cc2c(s1)c1cnn(Cc3ccc(C(C)C)cc3)c(=O)c1n2C | inactive |
| O=C(Nc1ccc2ccccc2c1)Nc1nnc(C2CCCCC2)s1 | inactive |
| CN(C)c1cnc2c(O)ccc([S+](=O)([O-])Nc3ccccc3F)c2c1 | inactive |
| Cc1cc(C)nc(NC(=S)N2CCN(c3ccc4ccccc4n3)CC2)c1 | inactive |
| COc1ccc(C2Nc3ccccc3C(=O)N2Cc2cccc(Cl)c2)cc1COc1ccc(NC(C)=O)cc1 (stereo not given) | inactive |
| O=C(O)c1ccc(O)c2ncc(N3CCCCC3)cc12 | inactive |
| O=C(OC/C=C/CSc1nnc(-c2cccc3ccccc23)o1)c1ccc(F)cc1 | inactive |
| Cc1ccc(-c2ccc(CNc3nc(-c4ccccc4C(C)C)nc4ccsc34)cc2)cn1 | inactive |
| N#Cc1nc(-c2cccc3ccccc23)oc1NCC#CCOC(=O)c1cccs1 | inactive |
